Screening data as filed in PubChem BioAssay.
Sampled rows, rich in hits. Any-hit rate of the full collection: about 3.3%.
AmpC inh detg: blocks E. coli AmpC beta-lactamase in detergent assay; AID 485294; Potency, µM (titrated, usually from 114 µM), for inactives: at the highest dose activity change, negative = inhibition, usual class: inhibitors; P00811; hit rate 0.041% among 370,000; AmpC hydrolysis of nitrocefin, absorbance 480 nm, 0.01% Triton;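 also: 0% = no-compound wells and -100% = no-enzyme wells; nearly all actives have a fitted effect of over 25% in size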
Target sequence (P00811 whole entry, looked up): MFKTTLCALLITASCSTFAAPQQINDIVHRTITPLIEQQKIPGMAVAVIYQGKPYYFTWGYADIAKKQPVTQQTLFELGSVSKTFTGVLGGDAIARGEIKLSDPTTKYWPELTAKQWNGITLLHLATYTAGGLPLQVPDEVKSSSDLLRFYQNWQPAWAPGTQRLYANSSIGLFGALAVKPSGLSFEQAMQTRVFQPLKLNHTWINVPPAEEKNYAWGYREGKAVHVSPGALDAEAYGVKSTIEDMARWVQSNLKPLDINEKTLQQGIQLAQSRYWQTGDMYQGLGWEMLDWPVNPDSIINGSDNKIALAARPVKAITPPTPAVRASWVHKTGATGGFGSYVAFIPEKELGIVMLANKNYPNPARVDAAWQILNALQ
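AmpC (5.3 nM in the dispensed reagent) in 20 mM phosphate pH 7.0 with 0.01% (detergent screen) or 0.0001% Triton X-100 was preincubated with compounds for 15 min at room temperature. Nitrocefin was then added from an 800 uM solution, and hydrolysis was followed at 480 nm.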
AmpC no deterg: AmpC beta-lactamase inhibition without detergent; AID 485341; hit rate 0.52% among 330,000; P00811; Potency, µM (highest dose often 57.1 µM), for inactives: top-dose activity change, negative = inhibition, usual class: inhibitors; AmpC nitrocefin hydrolysis, absorbance 480 nm, 0.0001% Triton;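 also: plate controls were no compound for no effect and no enzyme for full effect; nearly all actives have a fitted effect of over 20% in size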
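20 mM phosphate pH 7.0 + 0.01% (detergent screen) or 0.0001% Triton X-100; 5.3 nM AmpC reagent; cpd preinc 15 min RT; nitrocefin (800 uM stock) to start; A480 q20 s × 4 min; Activity was normalised to no-enzyme and no-compound control wells.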
Sm TGR inh: blocks Schistosoma mansoni thioredoxin glutathione reductase; Q962Y6; purified TGR, DTNB reduction, TNB absorbance 405 nm; Potency, µM (doses to about 114 µM), without a hit: at the highest dose activity change, negative = inhibition, hits mostly inhibitors; hit rate 3% among 360,000; AID 485364; also: nearly all actives have a fitted effect of over 60% in size
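TGR 20 nM + NADPH 100 uM (dispensed conc.), cpd preinc 15 min RT; start with NADPH (500 uM addition) then DTNB (15 mM addition). Kinetic TNB absorbance, 405 nm filter. Four-parameter Hill fit across titration.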
* hit, by the source's call; ? = inconclusive; . = no result given. Calls follow the shape of the dose curve; as a rule, active = well fitted curve in the direction sought with a large enough effect; inconclusive = small, poorly fitted or top-dose-only effect, or another doubt; inactive = no such curve, though single readings can be large; an effect the other way counts as inactive or inconclusive. Unless noted, % is scaled to controls: 0 for no effect and ±100 for the full control effect; potency is read from the fitted curve at half-maximal effect.

SMILES | AmpC inh detg | AmpC no deterg | Sm TGR inh
Oc1ccc2c3c1O[C@H]1c4[nH]c5ccccc5c4C[C@@]4(O)[C@@H](C2)N(CC2CC2)CC[C@]314 | ? | -15.6% | 44.7µM*
Cc1ccc2cc(C=C(C#N)C#N)c(Cl)nc2c1 | -12.7% | -22.1% | 2.82µM*
Cn1c(=O)n(C)c2cc(N3CCOCC3)c(NC(=O)c3ccc(F)cc3)cc21 | -3.1% | 29.1% | -10.4%
Cc1cccc(Nc2ncnc3c2cnn3C)c1C | -3.8% | . | 0.0%
COC(=O)c1sc2cc(=O)n(-c3cccc(C(F)(F)F)c3)nc2c1O | ? | -12.0% | -1.0%
CSc1ccc(S(=O)(=O)NCC(=O)OCC(=O)N2CCC(C)CC2)cc1[N+](=O)[O-] | -4.7% | 18.5% | -15.1%
Cc1ccc(NC(=O)N2CCN(C)c3ncccc32)cc1C | 3.0% | . | -1.5%
O=C(CCN1C(=O)/C(=C/c2cccs2)SC1=S)Nc1ccc(O)cc1 | -14.8% | ? | -8.3%
CC(C)NC(=O)NC1C2CC3CC(C2)CC1C3 (configuration not stated) | -8.5% | -12.7% | 89.1µM*
COc1ccc(Cc2n[nH]c(=S)o2)cc1 | 0.6% | 43.9% | 35.5µM*
Cc1ccc(-c2cnc(-c3ccccc3C(=O)O)o2)cc1 | -2.3% | -17.1% | 10.2%
Nc1n[nH]c2cc(=O)n(-c3cccc(C(F)(F)F)c3)nc12 | 5.5% | -10.5% | 22.4µM*
C/C(=N\NC(=S)Nc1ccc(F)cc1)c1ccc2c(c1)OCCO2 | -6.0% | 20µM* | 0.6%
Cn1c(=O)c2c(SCc3ccccc3)nc(-c3ccco3)nc2n(C)c1=O | -14.4% | -0.4% | -12.2%
COc1ccc(C2=NCC(=O)N(CC(=O)NCc3ccco3)c3sc4c(c32)CCCC4)cc1OC | 1.8% | 109.3% | 22.4µM*
O=C(/C=C/c1ccc(Cl)c(Cl)c1)NCc1ccco1 | -9.1% | -20.2% | -7.3%
CCOC(=O)C1=C(c2ccc(OC)cc2)OC(N)=C(C#N)C1c1cccnc1 (configuration not stated) | 1.0% | -23.1% | 11.2µM*
CSc1ncc(C(=O)Nc2ccccc2C(=O)c2ccccc2)c(C(F)(F)F)n1 | 7.1% | . | 0.9%
CCOc1nc2c(c(-c3cccs3)c1C#N)Cc1ccccc1-2 | -6.7% | -15.0% | 16.1%
CCN(CC)c1ccc(/C=C2\C(=O)c3ccc(C(=O)O)cc3C2=O)cc1 | -7.9% | -15.1% | 0.1%
COc1ccc(N2CC(NC(=O)c3ccc(Br)o3)CC2=O)cc1 (configuration not stated) | -2.0% | . | 0.7%
CCOc1cccc2sc(N3CCN(C(=O)C(C)(C)C)CC3)nc12 | 0.7% | . | -12.5%
Cn1c(CO)cnc1S(=O)(=O)Cc1ccc([N+](=O)[O-])cc1 | 1.3% | ? | 28.2µM*
Cc1c(Cl)cccc1NC(=O)CCn1nc(C)c2c(C)n(-c3ccccc3)nc2c1=O | 21.8% | . | 7.0%
Cc1oc(-c2ccc(C(=O)NCc3ccccc3)cc2)nc1CS(=O)(=O)c1ccccc1 | ? | . | -29.2%
SMILES | AmpC inh detg | AmpC no deterg | Sm TGR inh
CSc1sc(C(=O)NCC2CC2)cc1S(=O)(=O)C(C)C | 0.0% | -15.8% | 0.9%
CCc1ccc(-c2[nH]c3c(c2-c2c(-n4cccc4)n(C)c(=O)[nH]c2=O)c(=O)[nH]c(=O)n3C)cc1 | 12.9% | . | -26.1%
CCOC(=O)COc1cc(OCC(=O)OCC)c2c3c(c(=O)oc2c1)CCCC3 | 3.5% | 6.0% | -19.0%
COc1cc(NS(=O)(=O)c2ccc(NC(=O)c3ccc(C(C)=O)cc3)cc2)nc(OC)n1 | 2.5% | . | 0.4%
CCCC(=O)C1=C(O)C(C(=O)OC)C(C)(C)CC1=Nc1ccccc1 (configuration not stated) | 0.6% | 0.4% | 1.6%
O=C1C(=O)N(CCN2CCOCC2)C(c2ccc(Cl)cc2)/C1=C(/O)c1ccc(S(=O)(=O)N2CCOCC2)cc1 (configuration not stated) | -2.7% | 16.4% | 1.7%
Cc1ccc(CSc2ncc(Cl)c(C(=O)NCc3ccccc3)n2)cc1 | 23.9% | . | 2.5%
COC(=O)C1(Cc2cc(-c3ccc([N+](=O)[O-])cc3)no2)CCN(C(=O)OC(C)(C)C)CC1 | 0.4% | 70.7% | 20µM*
Cc1cc(C)nc(N2CCCC(C(=O)NNC(=O)c3ccncc3)C2)n1 (configuration not stated) | -6.7% | -2.4% | 1.5%
Cc1ccc(/C=C/C(=O)NCc2ccc3c(c2)OCO3)o1 | ? | -12.2% | 12.6µM*
O=C1NC(=O)N(Cc2ccco2)C(=O)/C1=C/C=C/c1ccco1 | -10.1% | 12.6µM* | 2µM*
CCN(C(=O)c1ccc(S(=O)(=O)N2CCCCC2)cc1)C1CCS(=O)(=O)C1 (configuration not stated) | ? | ? | 5.1%
